Experimental data taken from PubChem BioAssay (NCATS).
Inconclusive results are not listed. Calls of active or inactive are those of the source. Unless noted, calls come from the whole dose curve.

Columns and labels:
[1] = NS1 protein of Zika virus - qHTS assay to identify small molecule inhibitors in human HEK 293 cells (AID 1347053; active = well fitted inhibition curve with a large enough effect; note: series mostly up to about 46 µM; nearly all actives have a fitted effect of over 55% in size)
In short: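 HEK 293 cells, seeded 20 h at 37 C, were pretreated with compound 1 h, then infected with ZIKV MR766 (MOI = 0.5) for 24 h. NS1 was read by TR-FRET with two anti-NS1 antibodies, normalized to uninfected and infected wells.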

[2] = qHTS for Inhibitors of the Functional Ribonucleoprotein Complex (vRNP) of Lassa (LASV) Arenavirus: LASV Primary Screen - GLuc reporter signal (AID 1347082; calls by dose curve; tested in HEK293 reporter line; note: series mostly up to about 57 µM; nearly all actives have a fitted effect of over 60% in size)
[3] = qHTS for Inhibitors of the Functional Ribonucleoprotein Complex (vRNP) of Lassa (LASV) Arenavirus: Viability assay - alamar blue signal for LASV Primary Screen (AID 1347083; calls by dose curve; tested in HEK293 reporter line; note: series mostly up to about 57 µM; nearly all actives have a fitted effect of over 80% in size)
[4] = qHTS for Inhibitors of the Functional Ribonucleoprotein Complex (vRNP) of Lymphocytic Choriomeningitis Arenaviruses (LCMV): Viability assay - alamar blue signal for LCMV Primary Screen (AID 1347085; calls by dose curve; tested in HEK293 reporter line; note: series mostly up to about 57 µM; nearly all actives have a fitted effect of over 80% in size)
[5] = target: Nucleoprotein (Lymphocytic choriomeningitis virus (strain Armstrong)) (UniProt P09992); experiment: qHTS for Inhibitors of the Functional Ribonucleoprotein Complex (vRNP) of Lymphocytic Choriomeningitis Arenaviruses (LCMV): LCMV Primary Screen - GLuc reporter signal (AID 1347086); note: series mostly up to about 57 µM; nearly all actives have a fitted effect of over 70% in size
Nucleoprotein (Lymphocytic choriomeningitis virus (strain Armstrong)), sequence (P09992 whole entry, looked up): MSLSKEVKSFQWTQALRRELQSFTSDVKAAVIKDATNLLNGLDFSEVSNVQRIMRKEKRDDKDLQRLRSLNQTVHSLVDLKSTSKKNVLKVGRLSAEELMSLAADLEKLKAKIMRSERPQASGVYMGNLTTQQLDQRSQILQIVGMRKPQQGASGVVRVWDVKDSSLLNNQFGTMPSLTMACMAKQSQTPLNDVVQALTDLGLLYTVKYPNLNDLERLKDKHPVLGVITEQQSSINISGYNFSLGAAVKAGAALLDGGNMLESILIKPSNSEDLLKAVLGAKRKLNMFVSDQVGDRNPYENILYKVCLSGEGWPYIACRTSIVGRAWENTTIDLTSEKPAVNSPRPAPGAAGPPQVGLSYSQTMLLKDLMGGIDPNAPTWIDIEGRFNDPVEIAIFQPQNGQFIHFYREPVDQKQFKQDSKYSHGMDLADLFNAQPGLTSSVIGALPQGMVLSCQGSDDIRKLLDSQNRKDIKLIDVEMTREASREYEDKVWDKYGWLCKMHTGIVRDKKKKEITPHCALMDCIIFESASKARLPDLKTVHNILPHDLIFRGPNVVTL

Measured: Potency

CC[C@H]1C[C@@H]2C[C@H]3c4[nH]c5ccc(OC)cc5c4CCN(C2)[C@@H]13
inactive: all assays above

CN1C(=O)CN=C(c2ccccc2)c2cc(Cl)ccc21
inactive: all assays above

CC[C@H]1C[C@H]2[C@@H]3CCC4=CC(=O)CC[C@@H]4[C@H]3CC[C@]2(C)[C@H]1O
inactive: all assays above

CCOC(=O)c1ncn2c1CN(C)C(=O)c1c(I)cccc1-2
inactive: all assays above

C1CN2CCC1CC2
inactive: all assays above

COc1ccc2[nH]cc(CCN(C(C)C)C(C)C)c2c1
inactive: all assays above

CCN(CC)C(C)C(=O)c1ccccc1 (stereo not drawn)
inactive: all assays above

CC(Cc1ccccc1)NCc1ccccc1Cl (stereo not drawn)
inactive: all assays above

CCC1(c2ccccc2)CCC(=O)NC1=O (stereo not drawn)
inactive: all assays above

CC(Cc1ccc2c(c1)OCO2)NO (stereo not drawn)
inactive: all assays above

CCCOC(=O)Cc1ccc(OCC(=O)N(CC)CC)c(OC)c1
inactive: all assays above

C[C@@H]1O[C@@H](O[C@@H]2C=C3CC[C@@H]4[C@H](CC[C@]5(C)[C@@H](c6ccc(=O)oc6)CC[C@]45O)[C@@]3(C)CC2)[C@H](O)[C@H](O)[C@H]1O
inactive: all assays above

CN1C(=O)CN=C(c2ccccc2)c2cc([N+](=O)[O-])ccc21
inactive: all assays above

C=CC[C@]1(O)CC[C@H]2[C@@H]3CCC4=CC(=O)CCC4=C3C=C[C@@]21C
inactive: all assays above

CN1C[C@@H](NS(=O)(=O)N(C)C)C[C@@H]2c3cccc4c3c(cn4C)C[C@H]21
inactive: all assays above

C[C@]12CC[C@H](O)CC1=CC[C@@H]1[C@@H]2CC[C@]2(C)C(=O)CC[C@@H]12
inactive: all assays above

CC(=O)OC1(c2ccccc2)CCN(CCc2ccccc2)CC1
inactive: all assays above

O=C(CCCCl)c1ccc(F)cc1
inactive: all assays above

CC#C[C@]1(O)CC[C@H]2[C@@H]3C[C@H](C)C4=CC(=O)CC[C@]4(C)[C@H]3CC[C@@]21C
inactive: all assays above

C[N+]1(C)[C@@H]2CC[C@H]1CC(OC(=O)C(CO)c1ccccc1)C2 (stereo partly drawn)
inactive: all assays above

CCN(CC)Cc1nccn1-c1ccc([N+](=O)[O-])cc1C(=O)c1ccccc1Cl
inactive: all assays above

ClC1=C(Cl)C2(Cl)C(CBr)CC1(Cl)C2(Cl)Cl (stereo not drawn)
inactive: all assays above

COc1cc(N)c(Cl)cc1C(=O)NC1CN2CCC1CC2 (stereo not drawn)
inactive: all assays above

CCN(CC)CCOC(=O)C(C)(c1ccccc1)c1ccccc1
inactive: all assays above

C[C@]12CC[C@H]3[C@@H](CC=C4C[C@@H](O)CC[C@@]43C)[C@@H]1CC[C@@H]2O
inactive: all assays above

COP(=O)(OC)OC=C(Cl)Cl
inactive: all assays above

CC(C)[N+](C)(CCC(C(N)=O)(c1ccccc1)c1ccccc1)C(C)C
inactive: all assays above

C[C@]12C=CC(=O)C=C1CC[C@@H]1[C@@H]2CC[C@@]2(C)[C@H]1CC[C@]2(C)O
inactive: all assays above

C[C@H]1C(=O)O[C@@H]2CCN3CC=C(COC(=O)[C@](C)(O)[C@]1(C)O)[C@H]23
inactive: all assays above

Cc1nnc2n1-c1sc(CCC(=O)N3CCOCC3)cc1C(c1ccccc1Cl)=NC2
inactive: all assays above

CCN(Cc1ccc(Cl)nc1)/C(=C/[N+](=O)[O-])NC
inactive: all assays above

CN1[C@@H]2CC[C@H]1CC(OC(=O)c1cc(Cl)cc(Cl)c1)C2 (stereo partly drawn)
inactive: all assays above

COCC(=O)N(c1c(C)cccc1C)C(C)C(=O)OC (stereo not drawn)
inactive: all assays above

CC(C)(O)C(Cl)(Cl)Cl
inactive: all assays above

CCCN(CCC)CCc1c[nH]c2ccccc12
inactive: all assays above

COc1cc(CC(C)N)cc2c1OCO2 (stereo not drawn)
inactive: all assays above

O=C(CBr)Nc1ccc(Cl)cc1C(=O)c1ccccc1F
inactive: all assays above

NC(=O)OCCCc1ccccc1
inactive: all assays above

COc1cc(C[C@@H](C)N)c(OC)cc1C
inactive: all assays above

CNC(=O)NC(O)C(Cl)(Cl)Cl (stereo not drawn)
inactive: all assays above

Sc1ccccc1Cl
inactive: all assays above

CC(CC(C#N)(c1ccccc1)c1ccccc1)N(C)C (stereo not drawn)
inactive: all assays above

C=CCN1CC[C@]23CCCC[C@H]2[C@H]1Cc1ccc(O)cc13
inactive: all assays above

CN(C)CCc1c[nH]c2cccc(O)c12
inactive: all assays above

CCc1ccc(C2CCNCC2)cc1
inactive: all assays above

Nc1ccc(N)cc1
inactive: all assays above

CCOC(=O)C1(c2ccccc2)CCN(CCc2ccc(N)cc2)CC1
inactive: all assays above

CCC(=O)O[C@H]1CC[C@H]2[C@@H]3CCC4=CC(=O)CC[C@]4(C)[C@H]3CC[C@]12C
inactive: all assays above

CC(C)=CCN1CC[C@@]2(C)c3cc(O)ccc3C[C@@H]1[C@@H]2C
inactive: all assays above

CC[C@]1(O)CC[C@H]2[C@@H]3CCC4=CCCC[C@@H]4[C@H]3CC[C@@]21C
inactive: [1] | [2] | [5]
